From PubChem BioAssay
An excerpt weighted towards active compounds, which were near 6.2% of everything screened.
AHR act: human AHR activation | AHR-responsive luciferase reporter cells, luminescence | P35869 | 320,000 tested, 2.5% active | AID 2796 | activation, % at 5 µM; in the data active = activation above about 47%
Mot1-301 SUMO: SUMOylation pathway inhibition by Mot1-301 growth rescue. 320,000 tested, 1% active. AID 2716. growth rescue, % at 18.8 µM. S. cerevisiae Mot1-301 growth rescue, ATP luminescence, 38.5C; percent above DMSO median, 100 means doubled;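 active = every valid replicate shows activation above 250% relative to neutral control wells; inactive = the rest, any valid replicate at or below 250%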
H9c2 protect: modulators protecting cardiomyocytes from myocardial damage; H9c2 cardiomyocytes, H2O2 injury protection, ATPLite, 2 h; protection from H2O2 cell death, % at 20 µM; 360,000 tested, 0.63% active; AID 588492;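 active = compounds giving at least 50% protection of heart cells from peroxide-induced death in the single-dose screen, raw or plate-pattern-corrected value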
NTR1 agonist: NTR1 (human) agonism. P30989. activation, % at 20 µM. 330,000 tested, 0.17% active. AID 493036. NTR1-U2OS beta-arrestin-GFP spot imaging, agonist mode;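 active = activation at or above 40% of the spot to cytoplasm intensity ratio, with at least 20 cells analyzed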
GRIN3A LBD mod: modulators (binders) of human NR3A ligand-binding domain | NR3A LBD differential scanning fluorimetry, Tm shift; 0% = protein alone, 100% = glycine-bound protein | 340,000 tested, 2.5% active | Tm shift relative to glycine control, % at 25 µM | AID 1259313;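 active = melting temperature shift of at least 10% of the positive control shift, at one fixed dose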
AI-2 QS modul: modulators of Vibrio harveyi AI-2 quorum sensing system. Vibrio harveyi JMH597 AI-2 luminescence/OD600 ratio, 9 h; stronger effect = lower value; strain lacks LuxN and CqsS sensors; 0 = neutral-control median. activity change, % at 7.5 µM. 300,000 tested, 0.4% active; in the data active = activity change below about -75%, passing the limit was not always enough;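 note: luminescence divided by OD600 gain over 9 h not by final OD600 alone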
AHR act confirm: human AHR activation, confirmation | shares compounds with AHR act | human cells, AHR-responsive luciferase reporter, luminescence | activation, % at 9 µM | 2,300 tested, 87% active | AID 2845; in the data active = activation above about 49%;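 note: HepG2 hepatoma cells carrying a DRE-driven firefly luciferase reporter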
PXR counter: counter-screen for AHR activators: human PXR activators. cell-based PXR reporter, luciferase luminescence. activation, % at 11.6 µM. 2,300 tested, 88% active. shares compounds with AHR act; in the data active = activation above about 11%;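 note: human hepatoma DPX-2 cells expressing full-length human PXR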
Target sequence (O75469 whole entry, looked up): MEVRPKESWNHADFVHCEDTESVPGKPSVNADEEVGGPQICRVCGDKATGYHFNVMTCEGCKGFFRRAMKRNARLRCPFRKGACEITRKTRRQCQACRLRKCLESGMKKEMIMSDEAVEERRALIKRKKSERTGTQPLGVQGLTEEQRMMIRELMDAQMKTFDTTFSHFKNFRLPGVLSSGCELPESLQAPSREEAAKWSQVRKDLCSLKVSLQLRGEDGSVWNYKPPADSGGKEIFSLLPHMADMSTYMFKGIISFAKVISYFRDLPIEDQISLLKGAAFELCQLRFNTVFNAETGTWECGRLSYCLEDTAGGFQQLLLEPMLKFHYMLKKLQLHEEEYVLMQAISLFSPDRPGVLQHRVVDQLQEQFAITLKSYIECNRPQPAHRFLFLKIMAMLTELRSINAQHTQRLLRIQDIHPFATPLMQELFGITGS
Of the large screens only hits and unclear results are named; the others gave an inactive call (follow-up assays come after a bar, where shown).

O=C(CNC(=O)c1ccco1)NNC(=O)c1cccc(Cl)c1	none (no result: AI-2 QS modul)
O=C(N/N=C/c1cccs1)c1cccc(NC(=O)c2ccccc2Cl)c1	none
CC(C)Cn1c(N)cc(=O)n(C)c1=O	none
Cc1ccc(S(=O)(=O)c2cc3cc(Br)ccc3oc2=O)cc1	none
CCc1nnc(NC(=O)c2sc3nc4c(cc3c2N)CCCCC4)s1	AHR act 124 | AHR act confirm inactive | PXR counter 36
C/C(=N\NC(=O)c1cccc([N+](=O)[O-])c1)c1cccs1	AHR act 81 | AHR act confirm 79 | PXR counter 31
O=C(CSc1nncc2ccccc12)Nc1cccc(C(=O)O)c1	none
NC1=NC(=O)/C(=C/c2cn(Cc3ccccc3)c3ccccc23)S1	AHR act 116 | AHR act confirm 87 | PXR counter 25
Brc1ccc(-c2noc(-c3ccccn3)n2)o1	AHR act 101 | AHR act confirm 71 | PXR counter 25
C=CCn1c(=N)n(CC(=O)c2cccc([N+](=O)[O-])c2)c2ccccc21	AHR act 85 | AHR act confirm 128 | PXR counter 58
CC(C)=N/N=C(/c1ccc([N+](=O)[O-])cc1)C12CN3CN(CN(C3)C1)C2	none
Cc1ccc(NC(=O)c2cccc(C(F)(F)F)c2)cc1NC(=O)c1[nH]cnc1C(N)=O	AHR act 119 (no result: AI-2 QS modul) | AHR act confirm 114 | PXR counter 57
COc1cc([N+](=O)[O-])ccc1-c1ccc(C(=O)Nc2ccc(NC(C)=O)cc2)o1	none (no result: NTR1 agonist)
O=c1cc(-c2ccccc2)oc2ccc(Br)cc12	AHR act 99 (no result: AI-2 QS modul) | AHR act confirm 80 | PXR counter 39
C/C=C/COC(=O)c1[nH]c2c(c1C)C(=O)CC(c1ccco1)C2 (stereo not given)	AHR act 116 | AHR act confirm inactive | PXR counter 197
CCOc1ccc(N=C(NN)c2ccc3ccccc3n2)cc1	AHR act 108 | AHR act confirm 110 | PXR counter 19
Cc1ccc(-n2c(N)cc(=O)nc2SCC(=O)NC2CCCCC2)cc1C	none
CCOc1ccccc1NC(=O)Cn1nnc(C(=O)NCc2ccc3c(c2)OCO3)c1N	none
Cc1sc(NC(=O)C2=COCCO2)nc1-c1ccc(Br)cc1	AHR act 99 | AHR act confirm 94 | PXR counter 34
CC(=O)Nc1sc2c(c1-c1nc3ccccc3s1)CCN(C(C)C)C2	AHR act 172 (no result: AI-2 QS modul) | AHR act confirm 70
Cc1c(C)c2c(c(C)c1O)CC[C@@](C)(CCC[C@H](C)CCC[C@H](C)CCCC(C)C)O2	none
COc1ccc(Cl)cc1CN1C(=O)C(Cc2ccccc2)ON=C1C (stereo not given)	none (no result: AHR act, Mot1-301 SUMO, NTR1 agonist, GRIN3A LBD mod, AI-2 QS modul)
Cc1ccc(NC(=S)Nc2cc(-c3ccccc3)[nH]n2)cc1Cl	AHR act 94, GRIN3A LBD mod 24 | AHR act confirm 103 | PXR counter 37
C[C@H](CO)N1C[C@H](C)[C@@H](CN(C)C(=O)Nc2ccc3c(c2)OCO3)Oc2ccc(NC(=O)Nc3ccc4c(c3)OCO4)cc2C1=O	none (no result: AI-2 QS modul)
Cc1cccc2c1ncc1c(=O)n(-c3ccccc3)[nH]c12	AHR act 136 | AHR act confirm 129 | PXR counter 32
Cc1c(C)c(C)c2[nH]c(-c3ccc4c(c3)OCO4)nc2c1C	AHR act 102 | AHR act confirm 102 | PXR counter 50
O=C(Nc1ccccc1)c1cc([N+](=O)[O-])ccc1NCc1cccnc1	AHR act 83 | AHR act confirm 104 | PXR counter 41
CCCCN(C(=O)C1CC(=O)N(c2ccc(CC)cc2)C1)c1c(N)n(CCC)c(=O)[nH]c1=O (stereo not given)	none (no result: AHR act, Mot1-301 SUMO, AI-2 QS modul)
COc1cc2c(cc1NC(=O)c1cc(-c3ccncc3)nc3ccccc13)oc1ccccc12	AHR act 83 | AHR act confirm 71 | PXR counter 13
CCOC(=O)N1CCN(C(=O)C2CCC(=O)N(Cc3ccccc3OC)C2)CC1 (stereo not given)	none (no result: AHR act, Mot1-301 SUMO, NTR1 agonist, GRIN3A LBD mod, AI-2 QS modul)
O=C(Nc1ccccc1C(=O)NCCc1ccccc1)c1ccco1	AHR act 110, GRIN3A LBD mod 16 | AHR act confirm 102 | PXR counter 42
COc1cc2c(cc1NC(=O)c1cccc(S(=O)(=O)N(C)C)c1)oc1ccccc12	AHR act 79, GRIN3A LBD mod 14 | AHR act confirm 65 | PXR counter 42
CCn1cnc2cc(NCc3ccc(Cl)cc3)ccc21	AHR act 99 | AHR act confirm 98 | PXR counter 32
Cc1cc(C)n(-c2nc3c(c(=O)[nH]c(=O)n3C)n2CCc2ccccc2)n1	AHR act 133 | AHR act confirm 84 | PXR counter 67
COC(=O)CCC(=O)NNC(=O)C1CC1(c1ccccc1)c1ccccc1 (stereo not given)	none
CC(=O)c1ccc(NC(=O)CN2C(=O)NC3(CCc4ccccc43)C2=O)cc1 (stereo not given)	none (no result: AI-2 QS modul)
CC(Oc1cccc(Cl)c1)C(=O)Nc1ccccc1N1CCCCC1 (stereo not given)	none
COc1cc2c(cc1NC(=O)Nc1ccc(C)cc1)oc1ccccc12	AHR act 87, GRIN3A LBD mod 29 | AHR act confirm 98
CN(C)c1ccc([C@@H]2[C@@H]([N+](=O)[O-])[C@H]3C=Cc4ccccc4N3[C@H]2C(=O)c2ccc(Cl)cc2)cc1	AHR act 107 (no result: AI-2 QS modul) | AHR act confirm 98 | PXR counter 72
O=C(Nc1cccc(Cl)c1)c1ccc(=O)[nH]n1	AHR act 148 | AHR act confirm 104
c1ccc(C(CN2CCCCC2)Oc2ccccn2)cc1 (stereo not given)	none (no result: AHR act, Mot1-301 SUMO, NTR1 agonist, AI-2 QS modul)
Cc1cc(C)c2c(C)c(C(=O)NCc3ccncc3)oc2c1	AHR act 83 | AHR act confirm 73 | PXR counter 24
CCC(=O)N(c1nnc(SCC(=O)NN2C(=O)NC3(CCCCC3)C2=O)s1)C1CC1	none (no result: AI-2 QS modul)
NCCCCCc1nnc(SCC(=O)Nc2cccc(Cl)c2)o1	none
CCOc1ccc2c(c1)c(N=O)c(O)n2C	AHR act 94 | AHR act confirm 62 | PXR counter 10
COc1ccc(-c2noc(CN(C)C(=O)CCCN3C(=O)[C@H]4CC=CC[C@H]4C3=O)n2)cc1	none (no result: AHR act, Mot1-301 SUMO, NTR1 agonist, GRIN3A LBD mod, AI-2 QS modul)
c1cnc2nc3c4ccccc4c4ccccc4c3nc2c1	none (no result: AHR act, Mot1-301 SUMO, NTR1 agonist, AI-2 QS modul)
O=C(Nc1ccc2c(c1)OCO2)c1cc(-c2ccncc2)nc2ccccc12	AHR act 94 | AHR act confirm 95 | PXR counter 35
CCCNC(=O)c1cc(S(=O)(=O)N2CCCCC2)ccc1N1CCOCC1	none
O=S(=O)(NCc1ccccc1)NCc1ccccc1F	none
